Experimental data: PubChem BioAssay (NCI)
The panel holds about 83,000 compounds, 20% with a hit somewhere; the sample as a whole holds those more often.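 Negative percent growth values reflect cell death: -40 means 40% of the cells present at the start died, and -100 means all died.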 Values without a mark were called inactive. Active and inactive are the calls of the source. How the source made its calls: active means growth percent below 10; inactive means the rest.

What was measured:
Test in all cases: NCI-60 one-dose screen, 48 h (100 = growth as untreated, 0 = no growth, -100 = all killed)
Conditions in all cases: 10 µM unless noted
NCI-H23 lung = system: NCI-H23 lung
NCI-H226 lung = system: NCI-H226 lung
NCI-H322M lung = system: NCI-H322M lung
HOP-62 NSCLC = system: HOP-62 NSCLC
NCI-H460 lung = system: NCI-H460 lung
HOP-92 NSCLC = system: HOP-92 NSCLC
NCI-H522 lung = system: NCI-H522 lung
A549/ATCC NSCLC = system: A549/ATCC NSCLC
786-0 renal = system: 786-0 renal
COLO 205 colon = system: COLO 205 colon
DU-145 prostate = system: DU-145 prostate
K-562 leukemia = system: K-562 leukemia
MALME-3M melanoma = system: MALME-3M melanoma
MDA-MB-231 breast = system: MDA-MB-231 breast
RXF 393 renal = system: RXF 393 renal
SF-268 CNS = system: SF-268 CNS
SF-295 CNS = system: SF-295 CNS
SF-539 CNS = system: SF-539 CNS
UACC-257 melanoma = system: UACC-257 melanoma
M14 melanoma = system: M14 melanoma

Compound | growth (NCI-H23 lung) | growth (NCI-H226 lung) | growth (NCI-H322M lung) | growth (HOP-62 NSCLC) | growth (NCI-H460 lung) | growth (HOP-92 NSCLC) | growth (NCI-H522 lung) | growth (A549/ATCC NSCLC) | growth (786-0 renal) | growth (COLO 205 colon) | growth (DU-145 prostate) | growth (K-562 leukemia) | growth (MALME-3M melanoma) | growth (MDA-MB-231 breast) | growth (RXF 393 renal) | growth (SF-268 CNS) | growth (SF-295 CNS) | growth (SF-539 CNS) | growth (UACC-257 melanoma) | growth (M14 melanoma)
CN1CCN(c2ccc(NC(=O)c3cncnc3Nc3ccc4c(ccn4Cc4cccc(F)c4)c3)cc2)CC1 | 72.6% | 85.5% | 92.9% | 8.44% (active) | 30.7% | 59.9% | 75.6% | 43.2% | -38.4% (active) | -34% (active) | 54% | 2.74% (active) | -82.6% (active) | 11.9% | 31% | 71% | 80.8% | 45% | 65.4% | -59.3% (active)
CC1(C)CC[C@]2(C(=O)O)CC[C@]3(C)C(=CC[C@@H]4[C@@]5(C)C[C@@H](Cc6cn([C@@H]7O[C@H](CO)[C@@H](O)[C@H](O)[C@H]7O)nn6)[C@H](O)C(C)(C)[C@@H]5CC[C@]43C)[C@@H]2C1 | 104% | 98.3% | 97.4% | 89.2% | 106% | 102% | 106% | 85% | 95.8% | 113% | 112% | 90% | 112% | 97.2% | 106% | 103% | 99.3% | 101% | 88.8% | 97.5%
C=C(CN1CC=CCC1)[C@@H]1CC[C@]2(CO)CC[C@]3(C)[C@H](CC[C@@H]4[C@@]5(C)CC[C@H](O)C(C)(C)[C@@H]5CC[C@]43C)[C@@H]12 | 101% | 97.4% | 110% | 104% | 96.2% | 92.4% | 96% | 94.8% | 113% | 108% | 106% | 77% | 101% | 116% | 106% | 101% | 102% | 91.1% | 111% | 96.1%
COc1ccc(/C=C/C(=O)c2ccc(NC(=O)CSc3nnc(-c4cc(-c5ccccc5)nc5ccccc45)n3-c3ccccc3)cc2)cc1 | 93.2% | 102% | 99.6% | 97.3% | 107% | 84.9% | 83.9% | 97.9% | 95.4% | 110% | 94.9% | 88.8% | 98% | 87.3% | 103% | 98.3% | 103% | 97.8% | 105% | 99%
COc1ccc2c(c1)c(-c1ccc(-c3cn(C)c4ccc(OC)cc34)[nH]1)cn2C | 34.2% | 58.8% | 71% | 83.3% | 30.1% | -7.36% (active) | -47.8% (active) | 28.8% | 65% | -58.2% (active) | 66.2% | 0.411% (active) | 30.2% | -3.99% (active) | -28.5% (active) | 9.71% (active) | 44.5% | -57.3% (active) | 87% | 43.6%
COc1ccccc1-n1c(-c2cc(O)ccc2C)cn2c3c(=O)[nH]c(=O)n(C)c3nc12 | 90.6% | 107% | 36% | 68.2% | 91.6% | -1.51% (active) | 44.5% | 66.3% | 52.8% | 84.2% | 79.3% | 25.3% | 89.9% | 41.2% | 19.2% | 60.3% | 89.8% | 72.6% | 83.8% | 92.2%
CC(C)[C@@]12C[C@@H](OC(=O)COC(=O)c3ccccc3)[C@@](C)(O1)[C@@H]1CC[C@@H](C)[C@H]1[C@@H]2OC(=O)/C=C/c1ccccc1 | 90.1% | 64.4% | 87% | 89.5% | 95.3% | 76.9% | 80.9% | 80.9% | 68.7% | 108% | 101% | 75.4% | 106% | 86.3% | -2.22% (active) | 63.4% | 94.5% | 95.4% | 95.3% | 104%
